Reference: paper PMC11062922 (Nature Chemical Biology, 2023)
Where two headings read alike, the source gives them in different places.

Key:
[1] = tested on: NUAK1; details: read-out: apparent Kd, n = 1
[2] = tested on: PAK4; details: read-out: apparent Kd, n = 1
[3] = compound concentrations:100 nM and 1000 nM (sheet 'Lestaurtinib' of Supplementary Table 1),run:Lestaurtinib_02496_R2,Plate:MR013
[4] = compound concentrations:100 nM and 1000 nM (sheet 'Lestaurtinib' of Supplementary Table 1),run:Lestaurtinib_02566_R2,Plate:MR014
[5] = compound concentrations:100 nM and 1000 nM (sheet 'Lestaurtinib' of Supplementary Table 1),run:Lestaurtinib_02566_R3,Plate:MR014
[6] = compound concentrations:100 nM and 1000 nM (sheet 'Lestaurtinib' of Supplementary Table 1),run:Lestaurtinib_02572_R2,Plate:MR015
[7] = compound concentrations:100 nM and 1000 nM (sheet 'Lestaurtinib' of Supplementary Table 1),run:Lestaurtinib_02584_R2,Plate:MR017
[8] = compound concentrations:100 nM and 1000 nM (sheet 'Lestaurtinib' of Supplementary Table 1),run:Lestaurtinib_02601_R1,Plate:MR018
[9] = compound concentrations:100 nM and 1000 nM (sheet 'Lestaurtinib' of Supplementary Table 1),run:Lestaurtinib_02606_R1,Plate:MR019
[10] = compound concentrations:100 nM and 1000 nM (sheet 'Lestaurtinib' of Supplementary Table 1),run:Lestaurtinib_02606_R3,Plate:MR019
[11] = compound concentrations:100 nM and 1000 nM (sheet 'Lestaurtinib' of Supplementary Table 1),run:Lestaurtinib_02624_R2,Plate:MR020
[12] = compound concentrations:100 nM and 1000 nM (sheet 'Lestaurtinib' of Supplementary Table 1),run:Lestaurtinib_02724_R1,Plate:MR021
[13] = compound concentrations:100 nM and 1000 nM (sheet 'Lestaurtinib' of Supplementary Table 1),run:Lestaurtinib_02741_R1,Plate:MR023
[14] = compound concentrations:100 nM and 1000 nM (sheet 'Lestaurtinib' of Supplementary Table 1),run:Lestaurtinib_02741_R3,Plate:MR023
[15] = compound concentrations:100 nM and 1000 nM (sheet 'Lestaurtinib' of Supplementary Table 1),run:Lestaurtinib_02748_R1,Plate:MR024
[16] = compound concentrations:100 nM and 1000 nM (sheet 'Lestaurtinib' of Supplementary Table 1),run:Lestaurtinib_02765_R1,Plate:MR026
[17] = compound concentrations:100 nM and 1000 nM (sheet 'Lestaurtinib' of Supplementary Table 1),run:Lestaurtinib_02765_R3,Plate:MR026
[18] = compound concentrations:100 nM and 1000 nM (sheet 'Lestaurtinib' of Supplementary Table 1),run:Lestaurtinib_02766_R1,Plate:MR027

Lestaurtinib
potency estimated from few doses [1, 3]: 81.1 nM
potency estimated from few doses [1, 4]: 73 nM
potency estimated from few doses [1, 5]: 85.3 nM
potency estimated from few doses [1, 6]: 17.9 nM
potency estimated from few doses ([1]; compound concentrations:100 nM and 1000 nM (sheet 'Lestaurtinib' of Supplementary Table 1),run:Lestaurtinib_02572_R3,Plate:MR015): 42.5 nM
potency estimated from few doses ([1]; compound concentrations:100 nM and 1000 nM (sheet 'Lestaurtinib' of Supplementary Table 1),run:Lestaurtinib_02577_R2,Plate:MR016): 113 nM
potency estimated from few doses ([1]; compound concentrations:100 nM and 1000 nM (sheet 'Lestaurtinib' of Supplementary Table 1),run:Lestaurtinib_02577_R3,Plate:MR016): 73.6 nM
potency estimated from few doses ([1]; compound concentrations:100 nM and 1000 nM (sheet 'Lestaurtinib' of Supplementary Table 1),run:Lestaurtinib_02584_R1,Plate:MR017): 89.4 nM
potency estimated from few doses [1, 7]: 66.9 nM
potency estimated from few doses ([1]; compound concentrations:100 nM and 1000 nM (sheet 'Lestaurtinib' of Supplementary Table 1),run:Lestaurtinib_02584_R3,Plate:MR017): 134 nM
potency estimated from few doses [1, 8]: 142 nM
potency estimated from few doses [1, 9]: 39.7 nM
potency estimated from few doses ([1]; compound concentrations:100 nM and 1000 nM (sheet 'Lestaurtinib' of Supplementary Table 1),run:Lestaurtinib_02606_R2,Plate:MR019): 58 nM
potency estimated from few doses [1, 10]: 92 nM
potency estimated from few doses [1, 11]: 82.2 nM
potency estimated from few doses ([1]; compound concentrations:100 nM and 1000 nM (sheet 'Lestaurtinib' of Supplementary Table 1),run:Lestaurtinib_02624_R3,Plate:MR020): 96.7 nM
potency estimated from few doses [1, 12]: 59.7 nM
potency estimated from few doses [1, 13]: 165 nM
potency estimated from few doses [1, 14]: 43.7 nM
potency estimated from few doses [1, 15]: 52.3 nM
potency estimated from few doses ([1]; compound concentrations:100 nM and 1000 nM (sheet 'Lestaurtinib' of Supplementary Table 1),run:Lestaurtinib_02748_R2,Plate:MR024): 40.2 nM
potency estimated from few doses ([1]; compound concentrations:100 nM and 1000 nM (sheet 'Lestaurtinib' of Supplementary Table 1),run:Lestaurtinib_02752_R1,Plate:MR025): 56.1 nM
potency estimated from few doses ([1]; compound concentrations:100 nM and 1000 nM (sheet 'Lestaurtinib' of Supplementary Table 1),run:Lestaurtinib_02752_R3,Plate:MR025): 64.1 nM
potency estimated from few doses [1, 16]: 74.4 nM
potency estimated from few doses [1, 17]: 64.4 nM
potency estimated from few doses [1, 18]: 97.5 nM
potency estimated from few doses ([1]; compound concentrations:100 nM and 1000 nM (sheet 'Lestaurtinib' of Supplementary Table 1),run:Lestaurtinib_02766_R3,Plate:MR027): 92.8 nM
potency estimated from few doses ([1]; compound concentrations:100 nM and 1000 nM (sheet 'Lestaurtinib' of Supplementary Table 1),run:Lestaurtinib_02768_R2,Plate:MR028): 41.7 nM
potency estimated from few doses ([1]; compound concentrations:100 nM and 1000 nM (sheet 'Lestaurtinib' of Supplementary Table 1),run:Lestaurtinib_02768_R3,Plate:MR028): 48.7 nM
potency estimated from few doses ([1]; compound concentrations:100 nM and 1000 nM (sheet 'Lestaurtinib' of Supplementary Table 1),run:Lestaurtinib_02795_R1,Plate:MR022): 62.8 nM
potency estimated from few doses ([1]; compound concentrations:100 nM and 1000 nM (sheet 'Lestaurtinib' of Supplementary Table 1),run:Lestaurtinib_02795_R2,Plate:MR022): 38.6 nM
potency estimated from few doses ([1]; compound concentrations:100 nM and 1000 nM (sheet 'Lestaurtinib' of Supplementary Table 1),run:Lestaurtinib_02795_R3,Plate:MR022): 165 nM
potency estimated from few doses ([1]; compound concentrations:100 nM and 1000 nM (sheet 'Lestaurtinib' of Supplementary Table 1),run:Lestaurtinib_02802_R1,Plate:MR029): 72.2 nM
potency estimated from few doses ([1]; compound concentrations:100 nM and 1000 nM (sheet 'Lestaurtinib' of Supplementary Table 1),run:Lestaurtinib_02802_R3,Plate:MR029): 44.9 nM
potency estimated from few doses ([1]; compound concentrations:100 nM and 1000 nM (sheet 'Lestaurtinib' of Supplementary Table 1),run:Lestaurtinib_02896_R1,Plate:MR030): 52.5 nM
potency estimated from few doses ([1]; compound concentrations:100 nM and 1000 nM (sheet 'Lestaurtinib' of Supplementary Table 1),run:Lestaurtinib_02896_R3,Plate:MR030): 55.1 nM
potency estimated from few doses ([1]; compound concentrations:100 nM and 1000 nM (sheet 'Lestaurtinib' of Supplementary Table 1),run:Lestaurtinib_03172_R2,Plate:MR031): 66.5 nM
potency estimated from few doses ([1]; compound concentrations:100 nM and 1000 nM (sheet 'Lestaurtinib' of Supplementary Table 1),run:Lestaurtinib_03172_R3,Plate:MR031): 62.7 nM
potency estimated from few doses ([1]; compound concentrations:100 nM and 1000 nM (sheet 'Lestaurtinib' of Supplementary Table 1),run:Lestaurtinib_03252_R1,Plate:MR032): 51.7 nM
potency estimated from few doses ([2]; compound concentrations:100 nM and 1000 nM (sheet 'Lestaurtinib' of Supplementary Table 1),run:Lestaurtinib_02339_R1,Plate:MR001): 32.7 nM
potency estimated from few doses ([2]; compound concentrations:100 nM and 1000 nM (sheet 'Lestaurtinib' of Supplementary Table 1),run:Lestaurtinib_02339_R2,Plate:MR001): 36.1 nM
potency estimated from few doses ([2]; compound concentrations:100 nM and 1000 nM (sheet 'Lestaurtinib' of Supplementary Table 1),run:Lestaurtinib_02364_R1,Plate:MR002): 32 nM
potency estimated from few doses ([2]; compound concentrations:100 nM and 1000 nM (sheet 'Lestaurtinib' of Supplementary Table 1),run:Lestaurtinib_02364_R2,Plate:MR002): 32.9 nM
potency estimated from few doses ([2]; compound concentrations:100 nM and 1000 nM (sheet 'Lestaurtinib' of Supplementary Table 1),run:Lestaurtinib_02364_R3,Plate:MR002): 35.1 nM
potency estimated from few doses ([2]; compound concentrations:100 nM and 1000 nM (sheet 'Lestaurtinib' of Supplementary Table 1),run:Lestaurtinib_02367_R1,Plate:MR003): 29.7 nM
potency estimated from few doses ([2]; compound concentrations:100 nM and 1000 nM (sheet 'Lestaurtinib' of Supplementary Table 1),run:Lestaurtinib_02367_R2,Plate:MR003): 33.6 nM
potency estimated from few doses ([2]; compound concentrations:100 nM and 1000 nM (sheet 'Lestaurtinib' of Supplementary Table 1),run:Lestaurtinib_02367_R3,Plate:MR003): 35.8 nM
potency estimated from few doses ([2]; compound concentrations:100 nM and 1000 nM (sheet 'Lestaurtinib' of Supplementary Table 1),run:Lestaurtinib_02381_R1,Plate:MR004): 31 nM
potency estimated from few doses ([2]; compound concentrations:100 nM and 1000 nM (sheet 'Lestaurtinib' of Supplementary Table 1),run:Lestaurtinib_02381_R3,Plate:MR004): 30 nM
potency estimated from few doses ([2]; compound concentrations:100 nM and 1000 nM (sheet 'Lestaurtinib' of Supplementary Table 1),run:Lestaurtinib_02407_R2,Plate:MR005): 28.6 nM
potency estimated from few doses ([2]; compound concentrations:100 nM and 1000 nM (sheet 'Lestaurtinib' of Supplementary Table 1),run:Lestaurtinib_02407_R3,Plate:MR005): 34.5 nM
potency estimated from few doses ([2]; compound concentrations:100 nM and 1000 nM (sheet 'Lestaurtinib' of Supplementary Table 1),run:Lestaurtinib_02422_R1,Plate:MR006): 44.2 nM
potency estimated from few doses ([2]; compound concentrations:100 nM and 1000 nM (sheet 'Lestaurtinib' of Supplementary Table 1),run:Lestaurtinib_02422_R2,Plate:MR006): 20.2 nM
potency estimated from few doses ([2]; compound concentrations:100 nM and 1000 nM (sheet 'Lestaurtinib' of Supplementary Table 1),run:Lestaurtinib_02438_R2,Plate:MR008): 30.6 nM
potency estimated from few doses ([2]; compound concentrations:100 nM and 1000 nM (sheet 'Lestaurtinib' of Supplementary Table 1),run:Lestaurtinib_02443_R2,Plate:MR009): 31.9 nM
potency estimated from few doses ([2]; compound concentrations:100 nM and 1000 nM (sheet 'Lestaurtinib' of Supplementary Table 1),run:Lestaurtinib_02443_R3,Plate:MR009): 33.2 nM
potency estimated from few doses ([2]; compound concentrations:100 nM and 1000 nM (sheet 'Lestaurtinib' of Supplementary Table 1),run:Lestaurtinib_02482_R2,Plate:MR011): 36.2 nM
potency estimated from few doses ([2]; compound concentrations:100 nM and 1000 nM (sheet 'Lestaurtinib' of Supplementary Table 1),run:Lestaurtinib_02487_R2,Plate:MR012): 38.6 nM
potency estimated from few doses ([2]; compound concentrations:100 nM and 1000 nM (sheet 'Lestaurtinib' of Supplementary Table 1),run:Lestaurtinib_02487_R3,Plate:MR012): 39.1 nM
potency estimated from few doses ([2]; compound concentrations:100 nM and 1000 nM (sheet 'Lestaurtinib' of Supplementary Table 1),run:Lestaurtinib_02496_R1,Plate:MR013): 33 nM
potency estimated from few doses [2, 3]: 30.6 nM
potency estimated from few doses ([2]; compound concentrations:100 nM and 1000 nM (sheet 'Lestaurtinib' of Supplementary Table 1),run:Lestaurtinib_02496_R3,Plate:MR013): 35.4 nM
potency estimated from few doses ([2]; compound concentrations:100 nM and 1000 nM (sheet 'Lestaurtinib' of Supplementary Table 1),run:Lestaurtinib_02566_R1,Plate:MR014): 27.9 nM
potency estimated from few doses [2, 4]: 31 nM
potency estimated from few doses [2, 5]: 38.2 nM
potency estimated from few doses ([2]; compound concentrations:100 nM and 1000 nM (sheet 'Lestaurtinib' of Supplementary Table 1),run:Lestaurtinib_02572_R1,Plate:MR015): 26.1 nM
potency estimated from few doses [2, 6]: 37.9 nM
potency estimated from few doses [2, 7]: 27.4 nM
potency estimated from few doses [2, 8]: 32.9 nM
potency estimated from few doses ([2]; compound concentrations:100 nM and 1000 nM (sheet 'Lestaurtinib' of Supplementary Table 1),run:Lestaurtinib_02601_R2,Plate:MR018): 36.5 nM
potency estimated from few doses ([2]; compound concentrations:100 nM and 1000 nM (sheet 'Lestaurtinib' of Supplementary Table 1),run:Lestaurtinib_02601_R3,Plate:MR018): 32.3 nM
potency estimated from few doses [2, 9]: 35.4 nM
potency estimated from few doses [2, 10]: 35.6 nM
potency estimated from few doses ([2]; compound concentrations:100 nM and 1000 nM (sheet 'Lestaurtinib' of Supplementary Table 1),run:Lestaurtinib_02624_R1,Plate:MR020): 26.1 nM
potency estimated from few doses [2, 11]: 31 nM
potency estimated from few doses [2, 12]: 32.9 nM
potency estimated from few doses ([2]; compound concentrations:100 nM and 1000 nM (sheet 'Lestaurtinib' of Supplementary Table 1),run:Lestaurtinib_02724_R3,Plate:MR021): 33 nM
potency estimated from few doses [2, 13]: 38.6 nM
potency estimated from few doses ([2]; compound concentrations:100 nM and 1000 nM (sheet 'Lestaurtinib' of Supplementary Table 1),run:Lestaurtinib_02741_R2,Plate:MR023): 39.4 nM
potency estimated from few doses [2, 14]: 35.6 nM
potency estimated from few doses [2, 15]: 30.4 nM
potency estimated from few doses [2, 16]: 29.8 nM
potency estimated from few doses ([2]; compound concentrations:100 nM and 1000 nM (sheet 'Lestaurtinib' of Supplementary Table 1),run:Lestaurtinib_02765_R2,Plate:MR026): 36.5 nM
potency estimated from few doses [2, 17]: 36.5 nM
potency estimated from few doses [2, 18]: 27.8 nM
